Measured values as given in PubChem BioAssay AID880 (National Center for Advancing Translational Sciences (NCATS), 2007).
Out of some 230,000 compounds screened, about 1,000 (0.43%) were called active. This excerpt belongs to a sample that is enriched for actives. Unmarked numbers belong to inactive results. Calls come from the whole dose curve; as a rule, active = well fitted inhibition curve with a large enough effect (not every such curve was filed as active); inactive = no such curve, though single readings can be large or run the other way.

What follows are compounds tested against Guanine nucleotide-binding protein G(i) subunit alpha-1 (Homo sapiens) (UniProt P63096) (assay: qHTS Assay for Inhibitors of RGS12 GoLoco Motif Activity (Red Fluorophore)). Conditions: Gai1:RGS12 GoLoco peptide FP, rhodamine, 10 min; series mostly up to 61.6 µM; activity, negative = inhibition: at the top concentration.
Chain of Guanine nucleotide-binding protein G(i) subunit alpha-1 (Homo sapiens) (P63096 whole entry, looked up): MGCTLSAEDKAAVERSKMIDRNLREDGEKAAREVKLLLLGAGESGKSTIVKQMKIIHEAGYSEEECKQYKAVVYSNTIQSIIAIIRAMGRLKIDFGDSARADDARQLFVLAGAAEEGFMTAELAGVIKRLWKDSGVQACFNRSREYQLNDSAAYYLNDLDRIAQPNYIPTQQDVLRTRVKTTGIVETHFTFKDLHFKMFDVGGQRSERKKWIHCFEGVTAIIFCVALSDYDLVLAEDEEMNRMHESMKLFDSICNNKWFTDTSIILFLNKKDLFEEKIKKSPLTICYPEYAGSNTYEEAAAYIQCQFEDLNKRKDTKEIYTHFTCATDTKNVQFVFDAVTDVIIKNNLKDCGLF
Text: Assay Submitter: Siderovski, David P, University of North Carolina at Chapel Hill
Screening Center PI: Austin, C.P.
Screening Center: NIH Chemical Genomics Center [NCGC]
G-protein-coupled receptors (GPCRs) are major targets for drug discovery. The regulator of G-protein signaling (RGS)-protein family has important roles in GPCR signal transduction. RGS proteins contain a conserved RGS-box, which is often accompanied by other signaling regulatory elements. RGS proteins accelerate the deactivation of G proteins to reduce GPCR signaling; however, some also have an effector function and transmit signals. Combining GPCR agonists with RGS inhibitors should potentiate responses, and could markedly increase the agonist's regional specificity. The diversity of RGS proteins with highly localized and dynamically regulated distributions in brain makes them attractive targets for pharmacotherapy of central nervous system disorders. […] A complex of Gai1 and fluorescently labeled G-alpha-binding peptide (the "GoLoco motif") derived from RGS12 is incubated with library members. Inhibitors of the binding are detected by a decrease in the fluorescence polarization (FP) of the fluorophore. Protein was supplied by Prof. David Siderovski, University of North Carolina at Chapel Hill.
Assay Buffer: 10 mM Tris-HCl, 150 mM NaCl, 0.1 mM GDP (prepared fresh), and 0.05% NP40 at pH 7.5.
15 nM Rhodamine labeled peptide/25 nM protein in columns 1, 2, 5 - 48. Titration of unlabeled peptide control ([H][…][NH2], custom synthesized and HPLC-purified by Tufts University Core Facility) from 20 mM, then 1:2 dilution, 16-point in duplicate, pin-transferred to column 2, rows 1 to 32. Column 1 is neutral.
Rhodamine-labeled peptide (Rhodamine-[…]-NH2) was custom-synthesized and HPLC-purified by Invitrogen (Carlsbad, CA).
Four uL of reagents were dispensed to 1536-well Greiner black solid-bottom plates. Compounds and controls (23 nL) were transferred via Kalypsys PinTool. The plates were incubated for 10 min at room temperature, and then read on ViewLux (Perkin-Elmer) High-throughput CCD imager using BODIPY for the rhodamine-labeled decapeptide probe. During dispense, reagent bottles were kept submerged into 4 deg C water bath and all liquid lines were covered with aluminum foil to minimize probe and protein degradation. All screening operations were performed on a Kalypsys robotic system (Kalypsys, Inc., San Diego, CA) containing one RX-130 and two RX-90 anthropomorphic robotic arms.
% is set by controls: 0 for no effect and ±100 for the full control effect; potency is the fitted concentration of half-maximal effect.
Note: nearly all actives have a fitted effect of over 30% in size.

| SMILES | Potency | activity, negative = inhibition |
| --- | --- | --- |
| CS(=N)(=O)CC[C@H](N)P(=O)(O)O (stereo not given in full) |  | 3.42% [at 14.2 µM] |
| CC(C)(O)/C=C\C(=O)[C@](C)(O)[C@H]1[C@H](O)C[C@]2(C)[C@@H]3CC=C4[C@@H](C=C(O)C(=O)C4(C)C)[C@]3(C)C(=O)C[C@@]12C |  | 6.59% [at 14.2 µM] |
| CNC(C)[C@@H](O)c1ccccc1 (stereo not given in full) | 7.94 µM (active) |  |
| CC(C)CCC1(CCN)C(=O)NC(=O)NC1=O |  | 2.09% [at 14.2 µM] |
| C[N+]12CN3CN(CN(C3)C1)C2 | 8.91 µM (active) |  |
| C[C@H](Br)C(=O)N[C@H](CO)C(=O)O |  | 5.42% [at 14.2 µM] |
| CC(C)(Cc1c[nH]c2ccc(Cl)cc12)NCCOc1ccccc1OCC1CC1 |  | inactive |
| CN(C)[C@@H]1C(=O)C(C(N)=O)=C(O)[C@@]2(O)C(=O)C3=C(O)c4c(O)cccc4[C@@](C)(O)C3CC12 (stereo not given in full) |  | -6.35% |
| COc1ccccc1N=C1SCCCN1C | 3.16 µM (active) |  |
| Cc1ccc(S(=O)(=O)O[C@H]2CN3CCC2CC3)cc1 |  | -0.505% [at 14.2 µM] |
| NCC[Se][Se]CCN | 0.631 µM (active) |  |
| O=C(O)C1C2CCC(O2)C1C(=O)O (stereo not given) |  | 10.6% |
| CN1[C@@H]2CC[C@H]1CC(OC(=O)c1cc(Cl)cc(Cl)c1)C2 (stereo not given in full) |  | -5.38% |
| Fc1ccc(C(OCCN2CCN(C/C=C\c3ccccc3)CC2)c2ccc(F)cc2)cc1 |  | 12.7% |
| OC(CNC1CCCCC1)c1ccccc1 (stereo not given) |  | 5.96% |
| CC(=O)OC1C2CCC3C1(CC(O)[C@@]1(O)[C@@H](CC(O)C1(C)C)[C@]3(C)O)C[C@@]2(C)O (stereo not given in full) | 25.1 µM (active) |  |
| CO[C@@H]1C[C@@H](C[C@H]2CC[C@H](C)[C@@H]([C@@H](C)C(=O)O)O2)O[C@]2(O[C@](C)([C@H]3CC[C@@](C)(C4OC([C@H]5O[C@@](O)(CO)[C@H](C)C[C@@H]5C)C[C@@H]4C)O3)C[C@H]2C)[C@@H]1C (stereo not given in full) |  | 2.64% |
| Cc1cc(-c2ccc(N)c(C)c2)ccc1N | 25.1 µM (active) |  |
| CC[C@@](O)(C(=O)O)c1cc2n(c(=O)c1CO)Cc1cc3ccccc3nc1-2 |  | -0.459% [at 14.2 µM] |
| ClC(Cl)=C(Cl)C(Cl)=C(Cl)Cl |  | 5.03% |
| CC(C)CC(C)Nc1ccc(Nc2ccccc2)cc1 (stereo not given) |  | 0.206% |
| CCN(CC)CCn1ncc2c(N)ncnc21 |  | 8.05% [at 14.2 µM] |
| C[C@@]12CC[C@H](O)C[C@@H]1CC[C@@H]1[C@@H]2CC[C@@]2(C)[C@@H](C3=CC(=O)OC3)[C@H](O)C[C@]12O |  | 3.75% [at 14.2 µM] |
| COc1ccccc1N=Nc1c(O)[nH]c(=S)[nH]c1=O |  | 28.9% |
| CC(C)(c1ccccc1)c1ccc(O)cc1 |  | -5% |
| CC(=O)O[C@H]1CC[C@@]2(C)[C@@H](CC[C@H]3[C@H]2CC(=O)[C@]2(C)[C@@H]3C[C@@H](N3CC3)[C@H]2C(C)=O)C1 |  | 4.86% [at 14.2 µM] |
| CCCCN1C2CCC1CC(OC(c1ccc(F)cc1)c1ccc(F)cc1)C2 (stereo not given) |  | 8.26% |
| CC(=O)c1c(O)c(C)c(O)c(Cc2c(O)c3c(c(C(=O)/C=C\c4ccccc4)c2O)OC(C)(C)C=C3)c1O |  | 5.48% |
| O=C(O)C(=O)Cc1ccc2c(c1)OCO2 |  | -7.42% [at 14.2 µM] |
| CN(C)C1C(=O)C(C(N)=O)=C(O)[C@@]2(O)C(=O)C3=C(O)c4c(O)cccc4[C@@](C)(O)C3C[C@@H]12 (stereo not given in full) |  | 0.74% |
